Values joined by “and” are separate entries in the source; they are usually repeats but may differ in a detail not shown here. Identical values can stand only once. Results filed as inconclusive are left out. Active and inactive are the calls of the source. Unless noted, calls follow the shape of the dose curve; as a rule, active = well fitted curve in the direction sought with a large enough effect; inconclusive = small, poorly fitted or top-dose-only effect, or another doubt; inactive = no such curve, though single readings can be large; an effect the other way counts as inactive or inconclusive.

The results in this text go back to PubChem BioAssay (NCATS).

Assay [1] addresses Thioredoxin reductase 1, cytoplasmic (Rattus norvegicus) (UniProt O89049). Briefly: qHTS Assay for Substrates of Mammalian Selenoprotein Thioredoxin Reductase 1 (TrxR1) (AID 488772).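 Also: series mostly up to about 57 µM; 0% is about no effect; a drop in NADPH fluorescence below the no-compound background marks a TrxR1 substrate.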 The method, boiled down: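 In this dual-purpose format, potential substrates are identified from the first fluorescence read after selenite addition, not from the 8-minute delta. Rat enzyme is preincubated with NADPH and then with compound at ~22 deg C.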
(qHTS replaces the single test concentration by a dilution series.)

The target in assay [2] is Flap endonuclease 1 (Homo sapiens) (UniProt P39748). As to the kind of experiment: qHTS Validation Assay for the Inhibitors of Human Flap endonuclease 1 (FEN1) (AID 488816). Also: potency is read from the fitted curve at half-maximal effect. Summed up:
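qHTS format: compounds and 10 nM FEN1 incubated 15 min at room temperature before adding 50 nM substrate. Cleavage followed by reads at 0 and 15 min; normalized data fitted to a four-parameter Hill curve.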

In assay [3] the target is M-phase phosphoprotein 8 (Homo sapiens) (UniProt Q99549). As to the kind of experiment: qHTS Validation Assay for Inhibitors for MPP8 Chromodomain Interactions with Methylated Histone Tails (AID 488949). Also: nearly all actives have a fitted effect of over 55% in size. Also: potency is read from the fitted curve at half-maximal effect. Summed up: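 50 nM MPP8 + 50 nM b-H3K9me3 peptide, PBS pH 7.4/0.01% Tween-20, 30 min RT; + cpd 30 min RT; + AlphaScreen donor/Ni-chelate acceptor beads 10 ug/mL final, 30 min dark; luminescence read.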

Assay [4] has as its target Chromobox protein homolog 1 (Homo sapiens) (UniProt P83916). Briefly: qHTS Validation Assay for Inhibitors of HP1-beta Chromodomain Interactions with Methylated Histone Tails (AID 488953). Also: nearly all actives have a fitted effect of over 50% in size. Also: potency is read from the fitted curve at half-maximal effect. Summed up: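 Compounds pinned into a preassembled complex of HP1-beta and trimethyl-K9 histone H3(1-18) biotin peptide (50 nM each; PBS pH 7.4, 0.01% Tween-20). After 30 min, bead-based AlphaScreen detection followed.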

The target of assay [5] is Transient receptor potential cation channel subfamily V member 1 (Homo sapiens) (UniProt Q8NER1). As to the kind of experiment: HTS Assay for Compounds that Act as Enhancers of the Vanilloid Receptor 1 (AID 488979). Also: 0% is about no effect. Summed up:
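Calcium influx kinetics via Fluo-8 (480/520 nm) in TRPV1-expressing cells, 2000/well cultured overnight at 35.5C. Compound-alone read 3 min (agonist phase), followed by EC20 capsaicin challenge for 2 min (enhancer phase).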

The target of assay [6] is Thyrotropin receptor (Homo sapiens) (UniProt P16473). As to the kind of experiment: qHTS Assay for Antagonists of the Thyroid Stimulating Hormone Receptor (AID 488980). Also: series mostly up to about 58 µM; 0% is about no effect. The method, boiled down:
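Readout is cAMP by HTRF competition between cellular cAMP and cAMP-d2 for a cryptate-labelled antibody. Antagonism was assessed in TSHR-transfected HEK293 cells stimulated with 4 nM TSH (EC80, final) in the presence of RO 20-1724.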

Assay [7] concerns the target D(1A) dopamine receptor (Homo sapiens) (UniProt P21728). As to the kind of experiment: HTS Assay for Allosteric Agonists of the Human D1 Dopamine Receptor: Primary Screen for Agonists (AID 488981). Also: potency is read from the fitted curve at half-maximal effect. As to activation: 0% is about no effect. Summed up:
(§1)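 Calcium flux in an inducible, force-coupled HEK293 Trex D1 line (overnight at 30 C): agonist mode is the 180 s kinetic read after compound; potentiator mode is the following 180 s read after dopamine at EC20.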

For assay [8] the target is unchanged. Briefly: HTS Assay for Allosteric Agonists of the Human D1 Dopamine Receptor: Primary Screen for Potentiators (AID 488982). Also: 0% is about no effect. The method, boiled down:
as §1

Assay [9] has the same target. Briefly: HTS Assay for Allosteric Agonists of the Human D1 Dopamine Receptor: Primary Screen for Antagonists (AID 488983).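 Also: calcium flux response to an EC80 dopamine challenge measured with no-wash dye; nearly all actives have a fitted effect of over 65% in size.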 Also: potency is read from the fitted curve at half-maximal effect. The method, boiled down: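 In this primary screen, compounds are applied to calcium-dye-loaded HEK293 T-REx cells with force-coupled D1 expression induced overnight at 30 C. An EC80 of dopamine follows the 180 s compound phase, and calcium is monitored for a further 180 s.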

The target of assay [10] is ATPase family AAA domain-containing protein 5 (Homo sapiens) (UniProt Q96QE3). As to the kind of experiment: Validation screen for small molecules that inhibit ELG1-dependent DNA repair in human embryonic kidney (HEK293T) cells expressing luciferase-tagged ELG1 (AID 493107). Also: nearly all actives have a fitted effect of over 70% in size. Also: potency is read from the fitted curve at half-maximal effect. Summed up: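 Compounds reducing 5-fluorouridine-driven ELG1-luciferase signal in HEK293T cells were scored; exposure lasted 16 hr at 37 °C with luminescence detected via ONE-Glo.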

Assay [11] deals with Thyrotropin-releasing hormone receptor (Homo sapiens) (UniProt P34981). Briefly: qHTS for Small Molecule Agonists and Allosteric Enhancers of Human TRH Receptor: Validation Screen for Agonists (AID 493127;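 active = calcium activation more than 3 SD above the typical response in the agonist read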;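 also: intracellular calcium rise by fluo-8 fluorescence before TRH EC20 addition; 0% is about no effect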). The conditions noted are these: TRH receptor agonist cell assay; at 2 µM; stronger effect = higher value. The method, boiled down: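 Kinetic fluorescence assay of agonist-induced calcium release: overnight-plated TRHR cells, room-temperature fluo-8 loading, baseline then compound addition with per-second reads.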

A short description of assay [12]: Nrf2 qHTS screen for inhibitors: Validation (AID 493153; active = well fitted inhibition curve with a large enough effect in the main read-out, with a control signal flat, not every such curve was filed as active). The conditions noted are these: Potency: luciferase luminescence; viability change: measured here: cytotoxicity max response. Summed up: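 In this counterscreened reporter format, each well gives two signals: CellTiter-Fluor fluorescence for cytotoxicity and ARE-luciferase luminescence for Nrf2 function. A549 ARE_Fluc cells in 5% FBS OPTI-MEM were exposed to compound titrations for 18-24 h.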

In assay [13] the target is Galactokinase (Homo sapiens) (UniProt P51570). As to the kind of experiment: qHTS Validation Assay for Inhibitors of Human Galactokinase (GALK) (AID 493189). Also: 0% is about no effect. Summed up: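 5 nM GALK / 100 uM galactose / 35 uM ATP, 20 mM HEPES pH8.0, 5 mM MgCl2, 60 mM NaCl, 1 mM DTT, 0.01% BSA (final). RT 1 h; Kinase-Glo Plus luminescence.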
Assay [14] can be described thus: Validation screen for small molecules that induce DNA re-replication in SW480 colon adenocarcinoma cells (AID 504364). Also: 0% is about no effect. The method, boiled down: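 Hoechst-stained SW480 nuclei, imaged at 405 nm excitation after 48 hr compound exposure, were counted for elevated DNA content as the re-replication signal.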
Assay [15] is described as follows: Validation screen for small molecules that induce genotoxicity in human embryonic kidney (HEK293T) cells expressing luciferase-tagged ELG1 (AID 493106). Also: 0% is about no effect. Summed up:
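In this validation screen, increased ELG1-luciferase signal flags compounds causing genetic stress. HEK293T reporter cells are treated 16 hr (37 °C, 5% CO2), developed with ONE-Glo for 30 min at room temperature, and imaged on a CCD-based reader.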

The target of assay [16] is Methanococcus maripaludis chaperonin (MmCpn) (UniProt Q6LX38). As to the kind of experiment: High-Throughput Screening for Modulators of Cytosolic Chaperonin Activity: MmCpn Primary Screen (AID 488978).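 Also: 50 nM MmCpn enzyme hydrolysing 30 µM ATP at 37 °C; 0% is about no effect.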 The method, boiled down: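 Steps: chaperonin 50 nM final; add compound, 5 min RT; start with ATP, 30 uM final; hold 10 min at 37C; add ADP Transcreener HTRF reagent, 5 min; read ex 320, em 590 and 665 nm.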

Assay [17] in a line: qHTS for Inhibitors of Cell Surface uPA Generation: Validation Assay (AID 493164).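 Also: RAW 264.7 macrophage cells exposed to compound for 18 h; 0% is about no effect.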 The method, boiled down: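 Compounds are titrated over seven points (2.45 nM–38.3 uM final) onto pre-plated RAW 264.7 cells and incubated for 18 h. Retained intracellular ATP, measured with ATP-Lite, indicates blocked lethal factor entry.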
Assay [18] deals with Thioredoxin reductase 1, cytoplasmic (Rattus norvegicus) (UniProt O89049). Briefly: qHTS Assay for Inhibitors of Mammalian Selenoprotein Thioredoxin Reductase 1 (TrxR1) (AID 488773). Also: potency is read from the fitted curve at half-maximal effect; nearly all actives have a fitted effect of over 40% in size. The conditions noted are these: Potency: inhibition. The method, boiled down: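 Inhibition is scored from the loss of NADPH fluorescence between first and last reads of an 8-min kinetic run. Selenite (400 uM) was the substrate, added after 15 min compound preincubation at room temperature.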
Sequence of Thioredoxin reductase 1, cytoplasmic (Rattus norvegicus) (O89049 whole entry, looked up): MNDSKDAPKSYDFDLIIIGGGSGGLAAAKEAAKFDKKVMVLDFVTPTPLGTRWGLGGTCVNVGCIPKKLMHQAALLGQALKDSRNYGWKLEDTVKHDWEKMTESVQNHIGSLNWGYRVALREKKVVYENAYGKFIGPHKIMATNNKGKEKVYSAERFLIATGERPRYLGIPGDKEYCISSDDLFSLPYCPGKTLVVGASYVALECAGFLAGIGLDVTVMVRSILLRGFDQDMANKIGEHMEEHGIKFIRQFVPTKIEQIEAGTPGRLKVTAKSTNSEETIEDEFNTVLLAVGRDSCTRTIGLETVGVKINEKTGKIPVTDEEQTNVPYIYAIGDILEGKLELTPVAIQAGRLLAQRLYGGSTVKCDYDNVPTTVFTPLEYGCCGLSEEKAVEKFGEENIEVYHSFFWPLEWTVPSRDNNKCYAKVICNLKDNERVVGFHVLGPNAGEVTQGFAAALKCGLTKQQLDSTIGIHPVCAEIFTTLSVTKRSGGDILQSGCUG

Sequence of Flap endonuclease 1 (Homo sapiens) (P39748 whole entry, looked up): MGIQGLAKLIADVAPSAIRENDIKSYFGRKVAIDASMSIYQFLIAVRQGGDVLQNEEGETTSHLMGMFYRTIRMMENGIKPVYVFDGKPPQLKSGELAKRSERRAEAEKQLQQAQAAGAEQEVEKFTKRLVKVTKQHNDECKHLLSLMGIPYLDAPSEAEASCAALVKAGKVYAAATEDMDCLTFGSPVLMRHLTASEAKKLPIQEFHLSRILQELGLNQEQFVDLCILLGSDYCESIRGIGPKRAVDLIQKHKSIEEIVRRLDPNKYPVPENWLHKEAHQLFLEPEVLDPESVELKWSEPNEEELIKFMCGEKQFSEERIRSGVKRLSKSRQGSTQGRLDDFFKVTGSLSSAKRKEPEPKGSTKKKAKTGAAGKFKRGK
Sequence of Methanococcus maripaludis chaperonin (MmCpn) (Q6LX38 1-543): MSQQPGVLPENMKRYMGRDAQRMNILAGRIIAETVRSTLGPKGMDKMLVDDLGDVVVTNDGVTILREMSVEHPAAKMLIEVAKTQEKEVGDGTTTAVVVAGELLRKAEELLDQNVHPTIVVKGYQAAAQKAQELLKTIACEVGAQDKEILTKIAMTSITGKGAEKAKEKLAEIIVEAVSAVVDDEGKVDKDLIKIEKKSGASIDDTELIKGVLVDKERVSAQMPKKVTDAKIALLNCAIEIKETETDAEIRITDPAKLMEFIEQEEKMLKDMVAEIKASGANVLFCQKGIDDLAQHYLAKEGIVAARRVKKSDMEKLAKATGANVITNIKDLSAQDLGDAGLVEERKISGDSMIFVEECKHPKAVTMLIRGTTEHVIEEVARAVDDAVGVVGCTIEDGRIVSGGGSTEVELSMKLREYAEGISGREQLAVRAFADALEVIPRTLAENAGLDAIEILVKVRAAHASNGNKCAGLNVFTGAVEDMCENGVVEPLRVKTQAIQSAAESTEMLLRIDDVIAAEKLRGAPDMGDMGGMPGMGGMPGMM
Sequence of ATPase family AAA domain-containing protein 5 (Homo sapiens) (Q96QE3 whole entry, looked up, the tested form may be a part): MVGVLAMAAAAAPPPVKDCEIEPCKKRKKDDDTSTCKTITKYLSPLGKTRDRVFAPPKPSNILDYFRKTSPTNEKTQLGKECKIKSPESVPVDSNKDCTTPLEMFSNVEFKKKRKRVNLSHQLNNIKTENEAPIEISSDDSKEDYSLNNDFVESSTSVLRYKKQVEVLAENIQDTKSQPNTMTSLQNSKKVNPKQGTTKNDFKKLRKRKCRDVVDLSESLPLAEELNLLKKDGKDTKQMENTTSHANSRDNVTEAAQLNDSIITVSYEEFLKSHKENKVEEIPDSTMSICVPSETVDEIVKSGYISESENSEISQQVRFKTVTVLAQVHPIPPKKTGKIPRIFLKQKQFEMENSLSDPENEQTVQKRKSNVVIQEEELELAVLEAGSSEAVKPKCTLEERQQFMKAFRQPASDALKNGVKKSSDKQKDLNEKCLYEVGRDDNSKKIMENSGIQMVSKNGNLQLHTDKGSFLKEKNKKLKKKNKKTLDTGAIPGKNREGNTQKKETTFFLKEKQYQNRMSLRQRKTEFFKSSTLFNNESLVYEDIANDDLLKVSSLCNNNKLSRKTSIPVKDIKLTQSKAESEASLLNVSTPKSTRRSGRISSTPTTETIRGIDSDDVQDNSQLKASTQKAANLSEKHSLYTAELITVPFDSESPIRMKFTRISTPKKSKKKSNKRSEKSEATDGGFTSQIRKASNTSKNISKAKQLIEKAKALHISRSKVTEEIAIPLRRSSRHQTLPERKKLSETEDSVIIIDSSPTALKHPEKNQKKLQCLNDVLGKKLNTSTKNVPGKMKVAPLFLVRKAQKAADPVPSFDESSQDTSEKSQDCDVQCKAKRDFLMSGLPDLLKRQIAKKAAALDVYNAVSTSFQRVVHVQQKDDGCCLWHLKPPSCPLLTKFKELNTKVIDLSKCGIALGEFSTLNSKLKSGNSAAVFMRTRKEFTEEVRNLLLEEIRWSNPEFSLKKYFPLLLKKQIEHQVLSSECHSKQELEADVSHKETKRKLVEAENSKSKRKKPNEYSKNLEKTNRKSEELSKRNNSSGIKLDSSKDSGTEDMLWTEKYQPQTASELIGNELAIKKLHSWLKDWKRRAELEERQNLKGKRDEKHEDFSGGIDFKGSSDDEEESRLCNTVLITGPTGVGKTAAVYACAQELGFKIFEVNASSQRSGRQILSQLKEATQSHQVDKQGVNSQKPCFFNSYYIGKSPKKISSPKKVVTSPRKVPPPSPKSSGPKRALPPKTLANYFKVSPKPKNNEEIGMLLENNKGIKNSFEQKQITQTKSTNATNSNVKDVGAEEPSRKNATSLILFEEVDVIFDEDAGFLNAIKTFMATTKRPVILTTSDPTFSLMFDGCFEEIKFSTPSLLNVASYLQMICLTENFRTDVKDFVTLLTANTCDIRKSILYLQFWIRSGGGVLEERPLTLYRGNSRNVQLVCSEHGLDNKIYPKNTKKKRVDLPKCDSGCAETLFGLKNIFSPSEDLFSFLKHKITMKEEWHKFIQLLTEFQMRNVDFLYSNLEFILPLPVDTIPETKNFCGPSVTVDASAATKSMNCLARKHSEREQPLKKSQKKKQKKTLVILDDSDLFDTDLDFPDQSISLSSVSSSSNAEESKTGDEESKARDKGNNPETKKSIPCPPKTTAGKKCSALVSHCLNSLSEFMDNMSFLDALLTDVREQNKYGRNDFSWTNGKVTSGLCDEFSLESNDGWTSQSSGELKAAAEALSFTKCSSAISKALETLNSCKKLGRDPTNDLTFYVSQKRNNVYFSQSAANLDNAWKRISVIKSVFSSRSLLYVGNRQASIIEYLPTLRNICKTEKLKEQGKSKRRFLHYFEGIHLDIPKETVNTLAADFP
Sequence of Galactokinase (Homo sapiens) (P51570 whole entry, looked up): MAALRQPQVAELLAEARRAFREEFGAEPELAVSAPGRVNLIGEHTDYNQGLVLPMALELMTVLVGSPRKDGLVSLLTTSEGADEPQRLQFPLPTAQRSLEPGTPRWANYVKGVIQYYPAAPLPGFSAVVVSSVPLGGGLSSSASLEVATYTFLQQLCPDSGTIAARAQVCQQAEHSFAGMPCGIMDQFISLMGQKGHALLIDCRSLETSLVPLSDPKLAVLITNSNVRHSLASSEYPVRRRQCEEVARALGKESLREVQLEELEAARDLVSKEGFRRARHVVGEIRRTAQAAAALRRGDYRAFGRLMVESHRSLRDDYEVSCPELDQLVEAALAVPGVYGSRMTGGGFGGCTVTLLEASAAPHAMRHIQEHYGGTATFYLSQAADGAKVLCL
Sequence of Thyrotropin-releasing hormone receptor (Homo sapiens) (P34981 whole entry, looked up): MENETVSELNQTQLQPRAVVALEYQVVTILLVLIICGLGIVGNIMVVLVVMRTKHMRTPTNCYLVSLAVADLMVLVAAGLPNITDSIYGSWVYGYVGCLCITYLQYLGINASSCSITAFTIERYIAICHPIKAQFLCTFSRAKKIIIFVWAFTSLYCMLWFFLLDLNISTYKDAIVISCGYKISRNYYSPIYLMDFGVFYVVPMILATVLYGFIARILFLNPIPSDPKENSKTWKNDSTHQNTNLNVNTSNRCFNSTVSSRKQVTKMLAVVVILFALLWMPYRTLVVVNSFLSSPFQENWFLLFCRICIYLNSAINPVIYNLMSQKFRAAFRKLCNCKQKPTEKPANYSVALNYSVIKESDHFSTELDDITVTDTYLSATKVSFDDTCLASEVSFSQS
Sequence of Chromobox protein homolog 1 (Homo sapiens) (P83916 whole entry, looked up): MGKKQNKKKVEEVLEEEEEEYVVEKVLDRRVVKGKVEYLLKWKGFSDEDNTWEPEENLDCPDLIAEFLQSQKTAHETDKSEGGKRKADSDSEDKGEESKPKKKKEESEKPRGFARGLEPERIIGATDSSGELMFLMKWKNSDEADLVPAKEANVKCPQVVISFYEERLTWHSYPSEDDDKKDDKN
Sequence of Thyrotropin receptor (Homo sapiens) (P16473 whole entry, looked up): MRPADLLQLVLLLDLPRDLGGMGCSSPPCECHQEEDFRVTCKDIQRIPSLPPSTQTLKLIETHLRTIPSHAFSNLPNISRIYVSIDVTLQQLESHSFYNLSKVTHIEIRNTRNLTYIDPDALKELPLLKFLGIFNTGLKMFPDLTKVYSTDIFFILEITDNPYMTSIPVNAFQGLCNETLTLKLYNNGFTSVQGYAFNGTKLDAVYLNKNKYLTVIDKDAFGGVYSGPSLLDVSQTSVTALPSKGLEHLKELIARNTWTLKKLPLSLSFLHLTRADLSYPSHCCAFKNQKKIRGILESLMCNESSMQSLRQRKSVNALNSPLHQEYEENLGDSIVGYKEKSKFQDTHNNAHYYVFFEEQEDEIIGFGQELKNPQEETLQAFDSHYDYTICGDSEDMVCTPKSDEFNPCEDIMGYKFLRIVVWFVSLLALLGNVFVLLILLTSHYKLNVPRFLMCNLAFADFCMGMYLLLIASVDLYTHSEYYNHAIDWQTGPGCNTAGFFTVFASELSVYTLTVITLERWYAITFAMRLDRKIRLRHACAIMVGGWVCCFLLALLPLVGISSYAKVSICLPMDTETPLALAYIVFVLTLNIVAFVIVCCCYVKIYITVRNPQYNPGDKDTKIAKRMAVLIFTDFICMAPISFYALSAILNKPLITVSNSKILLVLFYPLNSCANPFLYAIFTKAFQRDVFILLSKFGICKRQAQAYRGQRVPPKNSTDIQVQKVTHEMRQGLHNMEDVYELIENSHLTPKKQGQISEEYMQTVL

`NCCCS(=O)(=O)O`: the Potency result in assay [1], in assay [2], in [3], in assay [4], in assay [7] and in [8] was “inactive” in each case. Also, the Potency entry in [9], in [10], in [12], in assay [13] and in [14] was “inactive” each time. Besides, the result in [5] and in assay [6] was inactive. In assay [11], the activation was 0.5% (inactive). Moreover, the viability change in assay [12] was -7.16%.
As for `O=Nc1ccc2oc(=O)ccc2c1`, the Potency result in [1], in assay [2], in [7], in assay [9], in [15] and in assay [10] was “inactive” each time. Also, the Potency result in assay [12] and in [13] was “inactive” throughout. Moreover, the Potency in assay [3] and in assay [4] was 39.8 µM (active) each time. Besides, the result in assay [5] and in [6] was inactive. Besides, the activation in assay [11] is -0.5% (inactive). For the same compound, the viability change in assay [12] stood at 1.8%.
`N#C/C(=C\c1ccc(O)c(O)c1)C(=O)c1ccc(O)c(O)c1`: the Potency entry in assay [1], in [7], in [8], in [9], in assay [15] and in [10] was “inactive” in each case. The Potency entry in assay [12] and in assay [13] was “inactive” each time. The Potency was 0.752 µM (active) in assay [2]; 1.41 µM (active) and 2.99 µM (active) in assay [3]; 0.501 µM (active) in assay [4]. The call in assay [16], in assay [5] and in assay [6] was inactive. Further, in assay [11], the activation is -0.562% (inactive). For the same compound, the viability change in [12] is -19.7%.
For `O=C1NC(=O)/C(=C/c2ccc(-c3ccc(F)cc3O)o2)S1`, the Potency entry in assay [1] and in [8] was “inactive” throughout. In addition, the Potency in assay [2] is 26.7 µM (active); in assay [4] it was 39.8 µM (active). In assay [17], the call was inactive.
In the case of `CCCCCCCCCCCCCCCCCCNC(=O)OCC(COP(=O)([O-])OCC[n+]1ccsc1)OC` (configuration not stated), the Potency entry in [1], in [2], in assay [3], in assay [4], in assay [7] and in assay [8] was “inactive” throughout. Moreover, the Potency entry in [9], in assay [15], in assay [10] and in assay [12] was “inactive” in each case. For the same compound, the outcome in assay [16], in assay [5], in [6] and in [17] was inactive. The activation in [11] was 0.875% (inactive). Besides, the viability change in [12] worked out at 1.65%.
Regarding `O=S(=O)(c1cccc2c(I)cccc12)N1CCCNCC1`, the Potency entry in [1], in [2], in [3], in assay [8], in assay [15] and in [12] was “inactive” in each case. Moreover, in [14], the Potency result is “inactive”. Moreover, the compound was classed as inactive in [16] and in [6]. Moreover, the Potency in assay [7] is 14.1 µM (active). The activation in assay [11] is 2.06% (inactive). In assay [12], the viability change was found to be 12.3%.
On to `Cc1ccc(S(=O)(=O)/C=C/C#N)cc1`, for which the Potency is 238 nM (active) in assay [18], 39.8 µM (active) in assay [4], 12.6 µM (active) in assay [9] and 20.6 µM (active) in [10]. Moreover, the Potency result in assay [2], in assay [3], in [7] and in assay [8] was “inactive” each time. In addition, the outcome in [16] was inactive.
